Assay results reported in the supplement of paper PMC9492666.
Counter-ions that a name gives are not always drawn.

What follows are compounds tested on HCC1937 (assay: relative cell viability, compound + erastin, vs DMSO (fraction of DMSO control); higher = less growth inhibition). Conditions: 72 h.
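Also: viability read by CCK-8 kit in 96-well plates, part of a combination screen pairing lipid-metabolism-targeting compounds with erastin.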

SMILES	relative cell viability
O=C(CBr)c1ccc(O)cc1 [PTP Inhibitor I] + CCOc1ccccc1-n1c(C(C)N2CCN(C(=O)COc3ccc(Cl)cc3)CC2)nc2ccccc2c1=O [erastin]	0.717
Cn1nc(C(=O)N(Cc2ccccc2)Cc2ccc(C(=O)O)cc2)c2c1-c1cc(Cl)ccc1OC2 [Nidufexor] + CCOc1ccccc1-n1c(C(C)N2CCN(C(=O)COc3ccc(Cl)cc3)CC2)nc2ccccc2c1=O [erastin]	0.638
C[C@]12CC[C@@H](O)C[C@@H]1CC[C@@H]1[C@@H]2CC[C@]2(C)C(=O)CC[C@@H]12 [Androsterone] + CCOc1ccccc1-n1c(C(C)N2CCN(C(=O)COc3ccc(Cl)cc3)CC2)nc2ccccc2c1=O [erastin]	0.763
Cc1nc(Nc2cnn(C3CCNCC3)c2)nc2c1N(C)C(=O)c1cc3ccccc3cc1N2C + CCOc1ccccc1-n1c(C(C)N2CCN(C(=O)COc3ccc(Cl)cc3)CC2)nc2ccccc2c1=O [erastin]	0.215
CC[C@@H]1/C=C(\C)C[C@H](C)C[C@H](OC)[C@H]2O[C@@](O)(C(=O)C(=O)N3CCCC[C@H]3C(=O)O[C@H](/C(C)=C/[C@@H]3CC[C@@H](O)[C@H](OC)C3)[C@H](C)[C@@H](O)CC1=O)[C@H](C)C[C@@H]2OC [Ascomycin] + CCOc1ccccc1-n1c(C(C)N2CCN(C(=O)COc3ccc(Cl)cc3)CC2)nc2ccccc2c1=O [erastin]	0.086
CC(c1cc2ccccc2s1)N(O)C(N)=O (stereo not drawn) [Zileuton] + CCOc1ccccc1-n1c(C(C)N2CCN(C(=O)COc3ccc(Cl)cc3)CC2)nc2ccccc2c1=O [erastin]	0.847
O=C(CCCCc1ccc2c(c1)OCO2)N1CCCCC1 + CCOc1ccccc1-n1c(C(C)N2CCN(C(=O)COc3ccc(Cl)cc3)CC2)nc2ccccc2c1=O [erastin]	0.549
CC(C)c1c(C(=O)Nc2ccccc2)c(-c2ccccc2)c(-c2ccc(F)cc2)n1CC[C@@H](O)C[C@@H](O)CC(=O)O [Atorvastatin Calcium] + CCOc1ccccc1-n1c(C(C)N2CCN(C(=O)COc3ccc(Cl)cc3)CC2)nc2ccccc2c1=O [erastin]	0.357
Cc1cc(=O)oc2c(O)c(O)ccc12 [7,8-Dihydroxy-4-methylcoumarin] + CCOc1ccccc1-n1c(C(C)N2CCN(C(=O)COc3ccc(Cl)cc3)CC2)nc2ccccc2c1=O [erastin]	0.489
CC1(N)CCN(c2cnc(-c3cccc(Cl)c3Cl)c(N)n2)CC1 [SHP099 hydrochloride] + CCOc1ccccc1-n1c(C(C)N2CCN(C(=O)COc3ccc(Cl)cc3)CC2)nc2ccccc2c1=O [erastin]	0.729
CCCc1cc(-c2nc(-c3ccc(NS(C)(=O)=O)cc3)cs2)ccn1 + CCOc1ccccc1-n1c(C(C)N2CCN(C(=O)COc3ccc(Cl)cc3)CC2)nc2ccccc2c1=O [erastin]	0.394
CCN(CC)C(=O)N1CCN(C)CC1 [Diethylcarbamazine citrate] + CCOc1ccccc1-n1c(C(C)N2CCN(C(=O)COc3ccc(Cl)cc3)CC2)nc2ccccc2c1=O [erastin]	0.729
CCCCCC=CC(=O)CCc1ccc(O)c(OC)c1 [6-Shogaol] + CCOc1ccccc1-n1c(C(C)N2CCN(C(=O)COc3ccc(Cl)cc3)CC2)nc2ccccc2c1=O [erastin]	0.639
CC(C)c1nc(N(C)S(C)(=O)=O)nc(-c2ccc(F)cc2)c1/C=C/[C@@H](O)C[C@@H](O)CC(=O)O [Rosuvastatin] + CCOc1ccccc1-n1c(C(C)N2CCN(C(=O)COc3ccc(Cl)cc3)CC2)nc2ccccc2c1=O [erastin]	0.656
CC(C)(Oc1ccc(C2CC2(Cl)Cl)cc1)C(=O)O (stereo not drawn) [Ciprofibrate] + CCOc1ccccc1-n1c(C(C)N2CCN(C(=O)COc3ccc(Cl)cc3)CC2)nc2ccccc2c1=O [erastin]	0.848
C[C@H](CCOc1cccc(CC(=O)O)c1)N(Cc1cccc(C(F)(F)F)c1Cl)CC(c1ccccc1)c1ccccc1 [RGX-104 free Acid] + CCOc1ccccc1-n1c(C(C)N2CCN(C(=O)COc3ccc(Cl)cc3)CC2)nc2ccccc2c1=O [erastin]	0.564
O=C(Nc1ccccc1)c1cc([N+](=O)[O-])ccc1Cl + CCOc1ccccc1-n1c(C(C)N2CCN(C(=O)COc3ccc(Cl)cc3)CC2)nc2ccccc2c1=O [erastin]	0.71
Cc1nc(-c2nc(-c3ccc(OC(F)(F)F)cc3)no2)nn1Cc1cccc(N2CCC(S(C)(=O)=O)CC2)c1 + CCOc1ccccc1-n1c(C(C)N2CCN(C(=O)COc3ccc(Cl)cc3)CC2)nc2ccccc2c1=O [erastin]	0.647
COC(=O)CN(c1ccc(CN(c2ccc(OCc3ccc(C)cc3)c(C(=O)OC)c2)S(=O)(=O)Cc2ccccc2)cc1)S(C)(=O)=O + CCOc1ccccc1-n1c(C(C)N2CCN(C(=O)COc3ccc(Cl)cc3)CC2)nc2ccccc2c1=O [erastin]	0.624

SMILES	relative cell viability
CN(CCOc1ccc(CC2SC(=O)NC2=O)cc1)c1ccccn1 (stereo not drawn) [Rosiglitazone maleate] + CCOc1ccccc1-n1c(C(C)N2CCN(C(=O)COc3ccc(Cl)cc3)CC2)nc2ccccc2c1=O [erastin]	0.824
CC(C)C1=CC2=CC[C@@H]3[C@](C)(CCC[C@@]3(C)C(=O)O)[C@H]2CC1 [Abietic Acid] + CCOc1ccccc1-n1c(C(C)N2CCN(C(=O)COc3ccc(Cl)cc3)CC2)nc2ccccc2c1=O [erastin]	0.673
CCCCCCCCCCCCCCCC(=O)NCCO [Palmidrol] + CCOc1ccccc1-n1c(C(C)N2CCN(C(=O)COc3ccc(Cl)cc3)CC2)nc2ccccc2c1=O [erastin]	0.91
COc1ccc(-c2cc(=O)c3c(O)c(OC)c(O)cc3o2)cc1OC [Eupatilin] + CCOc1ccccc1-n1c(C(C)N2CCN(C(=O)COc3ccc(Cl)cc3)CC2)nc2ccccc2c1=O [erastin]	0.431
COC(=O)N(CC(=O)O)Cc1cccc(OCc2nc(-c3ccc(Cl)cc3)oc2C)c1 + CCOc1ccccc1-n1c(C(C)N2CCN(C(=O)COc3ccc(Cl)cc3)CC2)nc2ccccc2c1=O [erastin]	0.734
CC1=C(/C=C/C(C)=C/C=C/C(C)=C/C=C/C=C(C)/C=C/C=C(C)/C=C/C2=C(C)C(=O)[C@@H](O)CC2(C)C)C(C)(C)C[C@H](O)C1=O [Astaxanthin] + CCOc1ccccc1-n1c(C(C)N2CCN(C(=O)COc3ccc(Cl)cc3)CC2)nc2ccccc2c1=O [erastin]	0.674
c1cc(-c2cnn3cc(-c4ccc(OCCN5CCCCC5)cc4)cnc23)ccn1 [Dorsomorphin dihydrochloride] + CCOc1ccccc1-n1c(C(C)N2CCN(C(=O)COc3ccc(Cl)cc3)CC2)nc2ccccc2c1=O [erastin]	0.0948
O=C(c1c2ccccc2cc2ccccc12)N1CCC(N2CCC[C@@H](C(=O)N3CCOCC3)C2)CC1 + CCOc1ccccc1-n1c(C(C)N2CCN(C(=O)COc3ccc(Cl)cc3)CC2)nc2ccccc2c1=O [erastin]	0.514
Cc1cc(SCc2sc(-c3ccc(C(F)(F)F)cc3)nc2C)ccc1OCC(=O)O + CCOc1ccccc1-n1c(C(C)N2CCN(C(=O)COc3ccc(Cl)cc3)CC2)nc2ccccc2c1=O [erastin]	0.529
CC(C)OC(=O)CCC/C=C\C[C@@H]1[C@@H](CC[C@@H](O)CCc2ccccc2)[C@H](O)C[C@@H]1O [Latanoprost] + CCOc1ccccc1-n1c(C(C)N2CCN(C(=O)COc3ccc(Cl)cc3)CC2)nc2ccccc2c1=O [erastin]	1
O=C(O)c1cc2c(Cl)c(N3CCN(S(=O)(=O)c4c(Cl)cccc4Cl)CC3)ccc2o1 [Vonafexor] + CCOc1ccccc1-n1c(C(C)N2CCN(C(=O)COc3ccc(Cl)cc3)CC2)nc2ccccc2c1=O [erastin]	0.846
CC(C)CCC[C@@H](C)[C@H]1CC[C@H]2[C@@H]3CCC4=CC(=NO)CC[C@]4(C)[C@H]3CC[C@]12C [Olesoxime] + CCOc1ccccc1-n1c(C(C)N2CCN(C(=O)COc3ccc(Cl)cc3)CC2)nc2ccccc2c1=O [erastin]	0.673
O=C1c2cccc(O)c2C(=O)c2c(O)cccc21 [Antrapurol] + CCOc1ccccc1-n1c(C(C)N2CCN(C(=O)COc3ccc(Cl)cc3)CC2)nc2ccccc2c1=O [erastin]	0.735
Fc1ccc(-c2c3cccc(C(F)(F)F)c3nn2Cc2ccc(F)cc2Cl)cc1 + CCOc1ccccc1-n1c(C(C)N2CCN(C(=O)COc3ccc(Cl)cc3)CC2)nc2ccccc2c1=O [erastin]	0.797
c1cc(-c2cnn3cc(-c4ccc(OCCN5CCCCC5)cc4)cnc23)ccn1 [Dorsomorphin] + CCOc1ccccc1-n1c(C(C)N2CCN(C(=O)COc3ccc(Cl)cc3)CC2)nc2ccccc2c1=O [erastin]	0.137
Cc1c(C)c2c(c(C)c1O)CCC(C)(COc1ccc(CC3SC(=O)NC3=O)cc1)O2 (stereo not drawn) [Troglitazone] + CCOc1ccccc1-n1c(C(C)N2CCN(C(=O)COc3ccc(Cl)cc3)CC2)nc2ccccc2c1=O [erastin]	0.641
O=C(CN1CCN(C(=O)c2ccco2)CC1)Nc1cc(C(F)(F)F)ccc1Cl + CCOc1ccccc1-n1c(C(C)N2CCN(C(=O)COc3ccc(Cl)cc3)CC2)nc2ccccc2c1=O [erastin]	0.638
CC(=O)N1CCN(c2ccc(OCC3COC(Cn4ccnc4)(c4ccc(Cl)cc4Cl)O3)cc2)CC1 (stereo not drawn) [Ketoconazole] + CCOc1ccccc1-n1c(C(C)N2CCN(C(=O)COc3ccc(Cl)cc3)CC2)nc2ccccc2c1=O [erastin]	0.884
CC(C)OC(=O)C(C(=O)OC(C)C)=C1SC=CS1 [Malotilate] + CCOc1ccccc1-n1c(C(C)N2CCN(C(=O)COc3ccc(Cl)cc3)CC2)nc2ccccc2c1=O [erastin]	0.459
